Measurements reported in doi:10.1101/2024.03.05.583629.

Experiments:
[1] = target: pT7_6His-AlfaTag-HOXD13 (human, UniProt P35453 263-343); assay: PADIT-seq; conditions: dsDNA, one strand shown
[2] = target: pT7_6His-AlfaTag-ZIF268 (human, UniProt P18146 335-423); assay: PADIT-seq; conditions: dsDNA, one strand shown

pT7_6His-AlfaTag-HOXD13, sequence (P35453 263-343): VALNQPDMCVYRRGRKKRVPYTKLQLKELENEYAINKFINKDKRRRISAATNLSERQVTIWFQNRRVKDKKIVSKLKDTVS

| Sequence | binding signal [1] [log2FC] | binding signal [2] [log2FC] |
| --- | --- | --- |
| CTCGAGGATATCAAGATCTGGCCTCGGCACTATAAAAGGAACCTCTAGCTAGCCGACTCACTATAGGGATAATCGCCCTGAGCAAAGACC | 2.93 ± 0.0918 | 0.0278 ± 0.1 |
| CTCGAGGATATCAAGATCTGGCCTCGGCCTTTTACGCGGAACCTCTAGCTAGCCGACTCACTATAGGGATAATCGCCCTGAGCAAAGACC | 1.9 ± 0.0733 | 0.0363 ± 0.0782 |
| CTCGAGGATATCAAGATCTGGCCTCGGCAGCCCACGCGGAACCTCTAGCTAGCCGACTCACTATAGGGATAATCGCCCTGAGCAAAGACC | -0.926 ± 0.109 | 0.806 ± 0.0795 |
| CTCGAGGATATCAAGATCTGGCCTCGGCTTATGGGCGGGAACCTCTAGCTAGCCGACTCACTATAGGGATAATCGCCCTGAGCAAAGACC | 1.03 ± 0.0902 | 0.0657 ± 0.0898 |
| CTCGAGGATATCAAGATCTGGCCTCGGCGCGTGGATAGGAACCTCTAGCTAGCCGACTCACTATAGGGATAATCGCCCTGAGCAAAGACC | -0.997 ± 0.122 | 0.0372 ± 0.0987 |
| CTCGAGGATATCAAGATCTGGCCTCGGCAGTGTAAAAGGAACCTCTAGCTAGCCGACTCACTATAGGGATAATCGCCCTGAGCAAAGACC | 0.712 ± 0.08 | 0.045 ± 0.0778 |
| CTCGAGGATATCAAGATCTGGCCTCGGCGCGGATGCGGGAACCTCTAGCTAGCCGACTCACTATAGGGATAATCGCCCTGAGCAAAGACC | 0.465 ± 0.106 | 0.109 ± 0.102 |
| CTCGAGGATATCAAGATCTGGCCTCGGCTGGCTAAAAGGAACCTCTAGCTAGCCGACTCACTATAGGGATAATCGCCCTGAGCAAAGACC | -0.708 ± 0.106 | 0.0373 ± 0.0882 |
| CTCGAGGATATCAAGATCTGGCCTCGGCGCGTGGGGTGGAACCTCTAGCTAGCCGACTCACTATAGGGATAATCGCCCTGAGCAAAGACC | -1.1 ± 0.157 | 1.28 ± 0.111 |
| CTCGAGGATATCAAGATCTGGCCTCGGCATTTTACTCGGAACCTCTAGCTAGCCGACTCACTATAGGGATAATCGCCCTGAGCAAAGACC | 0.755 ± 0.0905 | 0.0783 ± 0.0882 |
| CTCGAGGATATCAAGATCTGGCCTCGGCGTTTTAGCAGGAACCTCTAGCTAGCCGACTCACTATAGGGATAATCGCCCTGAGCAAAGACC | 0.799 ± 0.115 | 0.0694 ± 0.112 |
| CTCGAGGATATCAAGATCTGGCCTCGGCTATTGGGCGGGAACCTCTAGCTAGCCGACTCACTATAGGGATAATCGCCCTGAGCAAAGACC | -0.163 ± 0.106 | 0.205 ± 0.0951 |
| CTCGAGGATATCAAGATCTGGCCTCGGCACGTGGGCGGGAACCTCTAGCTAGCCGACTCACTATAGGGATAATCGCCCTGAGCAAAGACC | -0.888 ± 0.116 | 3.56 ± 0.0868 |
| CTCGAGGATATCAAGATCTGGCCTCGGCGTTTTAAGTGGAACCTCTAGCTAGCCGACTCACTATAGGGATAATCGCCCTGAGCAAAGACC | 0.876 ± 0.107 | 0.00666 ± 0.106 |
| CTCGAGGATATCAAGATCTGGCCTCGGCGCGTGGGTTGGAACCTCTAGCTAGCCGACTCACTATAGGGATAATCGCCCTGAGCAAAGACC | -1.06 ± 0.134 | 2.53 ± 0.0963 |
| CTCGAGGATATCAAGATCTGGCCTCGGCAGGTTAAAAGGAACCTCTAGCTAGCCGACTCACTATAGGGATAATCGCCCTGAGCAAAGACC | 0.752 ± 0.0728 | 0.0674 ± 0.0711 |
| CTCGAGGATATCAAGATCTGGCCTCGGCGTTTTAGGCGGAACCTCTAGCTAGCCGACTCACTATAGGGATAATCGCCCTGAGCAAAGACC | -0.768 ± 0.146 | 0.0528 ± 0.123 |
| CTCGAGGATATCAAGATCTGGCCTCGGCAGTTGGGCGGGAACCTCTAGCTAGCCGACTCACTATAGGGATAATCGCCCTGAGCAAAGACC | -0.843 ± 0.104 | 0.102 ± 0.086 |
| CTCGAGGATATCAAGATCTGGCCTCGGCACCATAAAAGGAACCTCTAGCTAGCCGACTCACTATAGGGATAATCGCCCTGAGCAAAGACC | 2.69 ± 0.0753 | 0.0345 ± 0.0841 |
| CTCGAGGATATCAAGATCTGGCCTCGGCCGCCTACGCGGAACCTCTAGCTAGCCGACTCACTATAGGGATAATCGCCCTGAGCAAAGACC | -0.992 ± 0.109 | 1.76 ± 0.0783 |
| CTCGAGGATATCAAGATCTGGCCTCGGCTTTTTATTTGGAACCTCTAGCTAGCCGACTCACTATAGGGATAATCGCCCTGAGCAAAGACC | 2.91 ± 0.0833 | 0.188 ± 0.0912 |
| CTCGAGGATATCAAGATCTGGCCTCGGCGCGATTGCGGGAACCTCTAGCTAGCCGACTCACTATAGGGATAATCGCCCTGAGCAAAGACC | -0.695 ± 0.114 | 0.187 ± 0.0941 |
| CTCGAGGATATCAAGATCTGGCCTCGGCCTTTGGGCGGGAACCTCTAGCTAGCCGACTCACTATAGGGATAATCGCCCTGAGCAAAGACC | -0.932 ± 0.115 | 0.262 ± 0.0913 |
| CTCGAGGATATCAAGATCTGGCCTCGGCCGCCAGCGCGGAACCTCTAGCTAGCCGACTCACTATAGGGATAATCGCCCTGAGCAAAGACC | -0.898 ± 0.171 | 0.462 ± 0.139 |
| CTCGAGGATATCAAGATCTGGCCTCGGCACACCACGCGGAACCTCTAGCTAGCCGACTCACTATAGGGATAATCGCCCTGAGCAAAGACC | -0.837 ± 0.131 | 0.0231 ± 0.103 |
| CTCGAGGATATCAAGATCTGGCCTCGGCAACCTAAAAGGAACCTCTAGCTAGCCGACTCACTATAGGGATAATCGCCCTGAGCAAAGACC | -0.715 ± 0.12 | 0.113 ± 0.099 |
